Laboratory results reported in PubChem BioAssay (NCATS).
Values joined by “and” are separate entries in the source; they are usually repeats but may differ in a detail not shown here. Equal entries are not always repeated. Records with an inconclusive call do not appear. A call without a number means that no potency is given here. Active and inactive are the calls of the source. Calls come from the whole dose curve; as a rule, active = well fitted curve in the direction sought with a large enough effect; inconclusive = small, poorly fitted or top-dose-only effect, or another doubt; inactive = no such curve, though single readings can be large; an effect the other way counts as inactive or inconclusive.

Key:
[1] = qHTS for Inhibitors of Ubiquitin-specific Protease USP2a Using CHOP2 as the Reporter: K633 Counterscreen (AID 652168); note: series mostly up to about 57 µM
In short: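 Cell-free interference counterscreen without USP2a: compounds pinned into enzyme-free buffer (20 mM Tris pH 8, 2 mM beta-mercaptoethanol, 0.05% Chaps), then DiUb K48-4IQF substrate added (100 nM stock); fluorescence read kinetically, Ex 525/Em 598.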

[2] = qHTS for Inhibitors of Ubiquitin-specific Protease USP2a Using CHOP2 as the Reporter: Cytotox Assay (AID 652170); note: nearly all actives have a fitted effect of over 70% in size; note: potency is the fitted concentration of half-maximal effect
In short: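 HCT116 human colon cancer cells, 600 per well in DMEM with 10% FBS, exposed to compounds for 72 hr at 37 deg C. ATP measured by CellTiter-Glo luminescence, normalized to DMSO cells and no-cell background.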

[3] = target: Ubiquitin carboxyl-terminal hydrolase 2 (Homo sapiens) (UniProt O75604); assay: qHTS for Inhibitors of Ubiquitin-specific Protease USP2a Using CHOP2 as the Reporter: K484 Substrate (AID 652173);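 note: cleavage of internally quenched K48 di-ubiquitin substrate measured as rising fluorescence over time; nearly all actives have a fitted effect of over 70% in size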; note: potency is the fitted concentration of half-maximal effect
In short: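 USP2 (dispensed at 5 nM) was pinned with compounds, then DiUb K48 internally quenched fluorescent substrate (dispensed at 100 nM) was added. The buffer was 20 mM Tris pH 8, 2 mM beta-mercaptoethanol and 0.05% CHAPS. Cleavage was read kinetically as rising fluorescence, Ex 525/Em 598.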

Ubiquitin carboxyl-terminal hydrolase 2 (Homo sapiens), sequence (O75604 whole entry, looked up): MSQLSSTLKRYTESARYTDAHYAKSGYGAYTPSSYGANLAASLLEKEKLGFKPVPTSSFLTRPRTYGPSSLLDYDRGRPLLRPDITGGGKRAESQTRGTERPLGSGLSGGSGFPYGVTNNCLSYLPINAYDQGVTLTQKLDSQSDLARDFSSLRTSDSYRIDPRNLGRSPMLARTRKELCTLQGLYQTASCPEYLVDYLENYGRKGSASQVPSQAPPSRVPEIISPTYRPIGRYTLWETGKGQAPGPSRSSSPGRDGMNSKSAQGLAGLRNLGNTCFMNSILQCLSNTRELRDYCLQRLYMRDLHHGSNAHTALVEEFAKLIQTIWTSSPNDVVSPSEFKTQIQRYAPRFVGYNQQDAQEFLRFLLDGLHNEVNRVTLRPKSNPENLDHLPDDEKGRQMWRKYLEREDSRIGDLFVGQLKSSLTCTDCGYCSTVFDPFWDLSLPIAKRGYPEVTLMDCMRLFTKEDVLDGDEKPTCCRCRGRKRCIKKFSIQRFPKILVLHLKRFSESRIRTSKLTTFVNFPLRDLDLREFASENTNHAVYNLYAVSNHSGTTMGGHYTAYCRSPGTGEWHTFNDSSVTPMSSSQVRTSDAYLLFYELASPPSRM

SMILES	outcome [1]	Potency [2]	Potency [3]
O=C(Nc1nc(-c2ccccc2)cs1)c1ccncc1NS(=O)(=O)c1ccc(F)cc1Cl	inactive	inactive	1.93 µM (active)
CCc1ccc(S(=O)(=O)Nc2cnccc2C(=O)Nc2nc(-c3ccccc3)cs2)cc1	inactive	20.9 µM (active)	1.72 µM (active)
Cc1ccc(S(=O)(=O)Nc2cnccc2C(=O)Nc2nc(-c3cnn(C)c3)cs2)cc1	inactive	inactive	8.63 µM (active)
O=C(Nc1nc(-c2ccccc2)cs1)c1ccncc1NS(=O)(=O)c1ccccc1F	inactive	inactive	2.43 µM (active)
O=C(Nc1ccc(S(=O)(=O)Nc2nccs2)cc1)c1ccc(-c2ccccc2)cc1	inactive	inactive	24.3 µM (active)
CC(=O)Nc1ncc(S(=O)(=O)Nc2cnccc2C(=O)Nc2nc(-c3ccccc3)cs2)s1	inactive	inactive	10.9 µM (active)
O=C(O)C1CCC(C(=O)Nc2ccc([S+](=O)([O-])Nc3nccs3)cc2)CC1 (configuration not stated)	inactive	inactive	inactive
Cc1ccc(S(=O)(=O)Nc2cnccc2C(=O)Nc2nc(-c3nc4ccccc4s3)cs2)cc1	inactive	inactive	1.72 µM (active)
Cc1ccc(S(=O)(=O)Nc2cnccc2C(=O)Nc2nc(-c3ccc(Oc4ccccc4)cc3)cs2)cc1	inactive	20.9 µM (active)	2.17 µM (active)
COc1ccccc1S(=O)(=O)Nc1cnccc1C(=O)Nc1nc(-c2ccccc2)cs1	inactive	inactive	13.7 µM (active)
O=C(Nc1nc(-c2ccccc2)cs1)c1ccncc1NS(=O)(=O)c1cccc(Cl)c1	inactive	inactive	3.85 µM (active)
Nc1ccc(S(=O)(=O)Nc2cnccc2C(=O)Nc2nc(-c3ccccc3)cs2)cc1	inactive	inactive	17.2 µM (active)
N#Cc1cnc(NS(=O)(=O)c2ccc(NC(=O)Cc3ccc(Cl)c(Cl)c3)cc2)s1	inactive	inactive	3.43 µM (active)
Cc1ccc(S(=O)(=O)Nc2cnccc2C(=O)Nc2nc3ccccc3s2)cc1	inactive	inactive	3.43 µM (active)
CCCc1ccc(C(=O)Nc2ccc(S(=O)(=O)Nc3nccs3)cc2)cc1	inactive	inactive	21.7 µM (active)
O=C(Nc1nc(-c2ccccc2)cs1)c1ccncc1NS(=O)(=O)c1ccccc1Cl	inactive	inactive	1.53 µM (active)
N#Cc1cnc(NS(=O)(=O)c2ccc(NC(=O)Cc3ccc(F)c(Cl)c3)cc2)s1	inactive	inactive	15.3 µM (active)
Cc1ccc(S(=O)(=O)Nc2cc(Cl)c(Cl)cc2C(=O)Nc2nc(-c3ccccc3)cs2)cc1	inactive	5.26 µM (active)	1.37 µM (active)
Cc1ccc(-c2cc(C(=O)Nc3ccc(S(=O)(=O)O)cc3)c3ccccc3n2)cc1C	inactive	inactive	13.7 µM (active)
Cc1ccc(-c2cc(C(=O)Nc3ccc(S(N)(=O)=O)cc3)c3cccc(C)c3n2)cc1C	inactive	inactive	17.2 µM (active) and 6.85 µM (active)
Cc1ccc(S(=O)(=O)Nc2cnccc2C(=O)Nc2ccc(-c3nn[nH]n3)cc2)cc1	inactive	inactive	8.63 µM (active)
O=C(Nc1nc(-c2ccccc2)cs1)c1ccncc1NS(=O)(=O)c1ccc(Cl)cc1	inactive	inactive	1.53 µM (active)
COCOC1CCC(C(=O)Nc2ccc([S+](=O)([O-])Nc3nccs3)cc2)CC1 (configuration not stated)	inactive	inactive	inactive
CCCc1ccc(-c2csc(NC(=O)c3ccncc3NS(=O)(=O)c3ccc(C)cc3)n2)cc1	inactive	20.9 µM (active)	1.53 µM (active)
N#Cc1cnc(N[S+](=O)([O-])c2ccc(Nc3nc(-c4ccccc4)cs3)cc2)s1	inactive	inactive	inactive
Cc1ccc(-c2csc(NC(=O)c3ccncc3NS(=O)(=O)c3ccc(C)cc3)n2)cc1	inactive	14.8 µM (active)	1.22 µM (active)
O=C1CCCc2cc(S(=O)(=O)Nc3cnccc3C(=O)Nc3nc(-c4ccccc4)cs3)ccc2N1	inactive	inactive	7.69 µM (active)
COc1ccc(C(=O)Nc2nc(-c3ccccc3)cs2)c(NS(=O)(=O)c2ccc(C)cc2)c1	inactive	13.2 µM (active)	1.37 µM (active)
O=C(Nc1nc(-c2ccccc2)cs1)c1ccncc1NS(=O)(=O)c1ccc(F)cc1	inactive	inactive	3.06 µM (active)
